Measurements as given in PubChem BioAssay (NCI).
The panel holds about 83,000 compounds, 20% with a hit somewhere; the sample as a whole holds those more often.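 Negative percent growth values reflect cell death: -40 means 40% of the cells present at the start died, and -100 means all died.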 Activity calls are given as the source filed them. How the source made its calls: active means growth percent below 10; inactive means the rest.

What was measured:
Experiment in all cases: NCI-60 one-dose screen, 48 h (100 = growth as untreated, 0 = no growth, -100 = all killed)
NCI-H226 lung = conditions: 10 µM unless noted
NCI-H322M lung = conditions: 10 µM unless noted
HOP-92 NSCLC = conditions: 10 µM unless noted
NCI-H522 lung = conditions: 10 µM unless noted
U251 CNS = conditions: 10 µM unless noted
EKVX NSCLC = conditions: 10 µM unless noted
CCRF-CEM leukemia = conditions: 10 µM unless noted
RPMI-8226 leukemia = conditions: 10 µM unless noted
SK-OV-3 ovarian = conditions: 10 µM unless noted
IGROV1 ovarian = conditions: 10 µM
HS 578T breast = conditions: 10 µM unless noted
T-47D breast = conditions: 10 µM unless noted
BT-549 breast = conditions: 10 µM
MCF7 breast = conditions: 10 µM unless noted
HCC-2998 colon = conditions: 10 µM unless noted
HOP-62 NSCLC = conditions: 10 µM unless noted
SNB-19 CNS = conditions: 10 µM unless noted
TK-10 renal = conditions: 10 µM unless noted
SR leukemia = conditions: 10 µM

Measured: growth

COc1ccc(/C=C(/C(=O)N2CCCC2)c2cc(OC)c(OC)c(OC)c2)cc1N
inactive: NCI-H226 lung 75.9% | NCI-H322M lung 48.1% | HOP-92 NSCLC 46.1% | U251 CNS 31% | EKVX NSCLC 52.8% | CCRF-CEM leukemia 19% | RPMI-8226 leukemia 31.6% | SK-OV-3 ovarian 28.7% | IGROV1 ovarian 51.4% | HS 578T breast 15.2% | T-47D breast 37.8% | BT-549 breast 57.1% | MCF7 breast 14.2% | HCC-2998 colon 68.5%
active: NCI-H522 lung 3.14%

CC(=O)C1CCC2C3CC=C4CC(OC(=O)Cc5ccc(N(CCCl)CCCl)cc5)CCC4(C)C3CCC12C (stereo unspecified)
inactive: NCI-H226 lung 94.6% | NCI-H322M lung 119% | HOP-62 NSCLC 112% | NCI-H522 lung 80% | SNB-19 CNS 93.4% | U251 CNS 106% | EKVX NSCLC 83.1% | TK-10 renal 113% | CCRF-CEM leukemia 64.5% | SR leukemia 52.7% | RPMI-8226 leukemia 73.2% | SK-OV-3 ovarian 112% | IGROV1 ovarian 97.3% | HS 578T breast 126% | T-47D breast 105% | BT-549 breast 92% | MCF7 breast 106% | HCC-2998 colon 93.7%

Cc1cc(NC(=O)NCCOc2ccc(N3C(N)=NC(N)=NC3(C)C)cc2Cl)ccc1S(=O)(=O)F
active: MCF7 breast 4.3%
inactive: NCI-H226 lung 91.3% | NCI-H322M lung 43.4% | HOP-62 NSCLC 60.8% | SNB-19 CNS 51.5% | U251 CNS 10.7% | TK-10 renal 35.3% | CCRF-CEM leukemia 18.6% | SR leukemia 34.8% | RPMI-8226 leukemia 40.5% | IGROV1 ovarian 32.5% | T-47D breast 50% | BT-549 breast 52.1% | HCC-2998 colon 47.3%

C[CH2][Pb]([CH2]C)([CH2]C)[O]C(=O)COC
active: NCI-H226 lung 6.09% | NCI-H322M lung -11.1% | HOP-62 NSCLC -16.2% | U251 CNS -12.1% | SK-OV-3 ovarian -3.94% | IGROV1 ovarian -13% | HS 578T breast -2.8% | BT-549 breast -18.8% | MCF7 breast 0.034% | HCC-2998 colon -49.9%

CSc1ccccc1NP1(=O)OCC(C)([N+](=O)[O-])CO1 (stereo unspecified)
inactive: NCI-H226 lung 98.4% | NCI-H322M lung 126% | HOP-92 NSCLC 89.4% | NCI-H522 lung 103% | U251 CNS 95.8% | EKVX NSCLC 97.8% | TK-10 renal 110% | CCRF-CEM leukemia 80.8% | SR leukemia 91.3% | RPMI-8226 leukemia 111% | SK-OV-3 ovarian 98.2% | IGROV1 ovarian 119% | HS 578T breast 103% | BT-549 breast 90.1% | MCF7 breast 98.1% | HCC-2998 colon 104%

Cc1cc(NC(=O)/C=C/c2ccc([N+](=O)[O-])cc2)ccc1S(=O)(=O)F
inactive: NCI-H226 lung 105% | NCI-H322M lung 84.8% | HOP-62 NSCLC 103% | SNB-19 CNS 109% | U251 CNS 102% | TK-10 renal 96.2% | CCRF-CEM leukemia 98.2% | RPMI-8226 leukemia 87% | IGROV1 ovarian 101% | T-47D breast 87.6% | BT-549 breast 106% | MCF7 breast 91.8% | HCC-2998 colon 102%

O=C(O)CC(Br)C(=O)CBr (stereo unspecified)
inactive: NCI-H226 lung 91.9% | NCI-H322M lung 100% | HOP-62 NSCLC 105% | SNB-19 CNS 104% | U251 CNS 99.2% | TK-10 renal 98.9% | SR leukemia 113% | RPMI-8226 leukemia 103% | SK-OV-3 ovarian 106% | IGROV1 ovarian 109% | HS 578T breast 104% | T-47D breast 103% | MCF7 breast 86.3% | HCC-2998 colon 116%

CCOc1ccc(C(O)CN(C)Cc2ccccc2)cc1Cl (stereo unspecified)
inactive: NCI-H226 lung 92.1% | NCI-H322M lung 102% | HOP-92 NSCLC 75.4% | NCI-H522 lung 97.1% | SNB-19 CNS 100% | U251 CNS 97.4% | EKVX NSCLC 95.7% | TK-10 renal 102% | CCRF-CEM leukemia 108% | SR leukemia 95.7% | RPMI-8226 leukemia 104% | IGROV1 ovarian 106% | HS 578T breast 101% | T-47D breast 97.1% | BT-549 breast 106% | HCC-2998 colon 102%

Cc1cc(N(CCCl)CCCl)ccc1C=Nc1ccc2ccccc2c1
active: NCI-H226 lung -49.7%
inactive: NCI-H322M lung 103% | HOP-62 NSCLC 42.7% | SNB-19 CNS 84.7% | CCRF-CEM leukemia 55.3% | SR leukemia 46.2% | RPMI-8226 leukemia 78.8% | SK-OV-3 ovarian 80.9% | IGROV1 ovarian 63% | BT-549 breast 86.1% | HCC-2998 colon 94.5%

CC1(C)N=C(N)N=C(N)N1c1ccc(CCCCc2ccc(S(=O)(=O)F)cc2)cc1
active: MCF7 breast 2.82%
inactive: NCI-H226 lung 36.8% | NCI-H322M lung 31.2% | HOP-62 NSCLC 31.9% | SNB-19 CNS 42% | U251 CNS 16.7% | TK-10 renal 14.1% | CCRF-CEM leukemia 23.4% | SR leukemia 38% | RPMI-8226 leukemia 15.4% | IGROV1 ovarian 30.2% | T-47D breast 16.6% | BT-549 breast 48.7% | HCC-2998 colon 45.3%
